# Screens as filed in PubChem.
# This is a sample that favours compounds with a hit; in the whole collection about 12% have one here.
# BAZ2B block: BAZ2B (human) inhibition; Q9UIF8; AlphaScreen BAZ2B-H3K14Ac peptide displacement; Potency, µM (top dose mostly 114 µM), most hits filed as inhibitors; 360,000 tested, 4.4% active; AID 504333; note: nearly all actives have a fitted effect of over 60% in size
#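 Complex of BAZ2B and biotin-H3K14Ac (50 nM apiece) forms over 30 min at RT, then faces library compounds up to 110 uM for another 30 min; AlphaScreen beads added, 20 min dark incubation, luminescence read.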
# PI5P4K alpha inh: inhibitors of human PI5P4K alpha | PI5P4Kalpha enzyme, ADP-Glo luminescence, 60 min; stronger effect = lower value | max response, % | 330,000 tested, 1.2% active | AID 652105; active = max response of -50% or lower; inconclusive = between -30% and -50%; inactive = -30% or higher; note: value at the top dose of about 77 µM
#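 Controls without substrate or without enzyme flank wells where PI5P4Kalpha converts substrate using 5 microM ATP (final). Incubation lasts 60 minutes at room temperature; ADP formed is read by ADP-Glo luminescence.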
# G9a block: blocks human histone lysine methyltransferase G9a | Q96KQ7 | G9a H3K9 monomethylation, AlphaScreen, 2 h | Potency, µM (titrated, usually from 102 µM), hits mostly inhibitors | 350,000 tested, 8.8% active | AID 504332; note: nearly all actives have a fitted effect of over 75% in size
#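 Chemiluminescent proximity detection of H3K9 monomethylation, read after 10 min bead incubation in the dark. Reaction: 20 nM G9a, 500 nM biotin-H3K9 peptide, 20 uM SAM cofactor, 2 h, room temperature, following 15 min enzyme-compound preincubation.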
# JMJD2A Tudor inh: blocks the human JMJD2A Tudor domain; O75164; AlphaScreen JMJD2A-Tudor / H3K4me3 peptide binding; Potency, µM (titrated, usually from 114 µM), usual class: inhibitors; 390,000 tested, 4.4% active; note: nearly all actives have a fitted effect of over 50% in size
# PLK1 PBD inh: PLK1 (human) polo-box domain binding inhibition. 360,000 tested, 2.8% active. Plk1 PBD binding of FITC phosphopeptide, fluorescence polarization. Potency, µM, usual class: inhibitors. P53350; note: series mostly up to about 57 µM; nearly all actives have a fitted effect of over 65% in size
# HP1b chromo inh: blocks HP1-beta chromodomain binding to methylated histone tails; P83916; AlphaScreen HP1-beta / biotin-H3K9me3 peptide binding; Potency, µM (series often up to 114 µM), actives largely listed as inhibitors; 390,000 tested, 0.56% active; AID 540317; note: nearly all actives have a fitted effect of over 70% in size
#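 Compound inhibition of the preformed complex between 50 nM HP1-beta and 50 nM biotinylated H3K9me3 peptide was read by AlphaScreen. Buffer was PBS pH 7.4 with 0.01% Tween-20. Incubations ran 30 min at room temperature, with 10 ug/mL donor/acceptor beads.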
# Numbers stand for hits; 0 = inactive; ? = inconclusive; - = no result shown; [ ] = dose if it differs, or a comment. Unless noted, calls come from the whole dose curve; as a rule, active = well fitted curve in the direction sought with a large enough effect; inconclusive = small, poorly fitted or top-dose-only effect, or another doubt; inactive = no such curve, though single readings can be large; an effect the other way counts as inactive or inconclusive.
SMILES,BAZ2B block,PI5P4K alpha inh,G9a block,JMJD2A Tudor inh,PLK1 PBD inh,HP1b chromo inh
C=CCN=c1scc(-c2ccco2)n1/N=C/c1ccc(O)c(O)c1O,12.6µM,-72.9,7.94µM,50.1µM,7.52µM,14.1µM
COc1ccc(-n2c(C)cc(/C=C/c3nc(O)c([N+](=O)[O-])c(=O)[nH]3)c2C)cc1,50µM,-52,28µM,0[11.4 µM],0,?
COC(=O)c1cnc(NNC(=O)c2ccc([N+](=O)[O-])cc2)nc1C(F)(F)F,0,0,0,0,0,0
CCCCc1nn2c(=O)cc(COC(=O)c3cccc(OC)c3)nc2s1,0,-,0,0,-,0
Cc1ccc(NC(=O)C(C)SCc2nc3sc4c(c3c(=O)[nH]2)CCCC4)nc1 (stereo not drawn),0,0,0,0,0,0
COC(=O)/C(=C(/F)Sc1cc(C)c(O)c(C)c1)C(F)(F)F,?,-,?,0,3.8µM,0
CCOC(=O)N1CCN(C(=O)c2ccc3c(=O)n(-c4ccccc4F)c(=S)[nH]c3c2)CC1,0,0,50µM,0,0,0
CSc1nc(Oc2cccc(C(F)(F)F)c2)cc(C(F)(F)F)n1,0,0,0,0[11.4 µM],26.7µM,0
CN(C)Cc1csc(NC(=O)Nc2ccccc2Cc2ccccc2)n1,-,0,-,-,0,-
CC(=O)N1N=C(c2ccco2)CC1c1ccc(Cl)o1 (stereo not drawn),0,0,0,0,0,0
Cc1cc(C)nc(NS(=O)(=O)c2ccc(NC(=O)Cn3c(=O)oc4ccccc43)cc2)n1,0,0,79µM,0,0,0
N=C1/C(=C\c2coc3ccccc3c2=O)C(=O)N=C2SC=CN12,?,0,0,0,0,0
O=C(O)c1ccccc1NS(=O)(=O)c1cccc(C(F)(F)F)c1,0,-,0[2.33 µM],0,0,0
COc1ccc(NC2=Nc3cccc4cccc2c34)cc1,35µM,0,?,45µM,0,?
C/C(=N/Nc1ccc(C(=O)c2c(C)cc3ccccn23)cc1[N+](=O)[O-])c1ccc(O)cc1,-,0,-,?,0,?
O=S(=O)(/C=C/c1ccccc1)N1CCOCC1,0,0,89µM,0,0,0
COc1ccc(C(CC(=O)N2CCOCC2)c2c(OC)cc(OC)c3c(-c4ccccc4)cc(=O)oc23)cc1 (stereo not drawn),56µM,?,0,56µM,0,0
N[C@H](CSC(c1ccccc1)(c1ccccc1)c1ccccc1)C(=O)O,-,-,0,-,-,-
COc1cccc(C(=O)Nc2ccncc2)c1OC,0,0,0,0,0,0
S=c1[nH]c2ccc(Cc3ccc4[nH]c(=S)[nH]c4c3)cc2[nH]1,0,0,0.282µM,0,21.2µM,0
Cc1cc2c(Nc3ccc(O)cc3)ncnc2s1,?,0,56.2µM,0,0,0
CC(=O)Nc1cccc(NC(C)=O)n1,0,0,0,0,0,0
Cc1ccccc1NS(=O)(=O)c1ccc2[nH]cc(C(=O)NC(C)c3ccccc3)c(=O)c2c1 (stereo not drawn),?,-,0,?,-,0
Cc1cccc(CC(=O)NCc2nc3cccnc3n2Cc2ccc(F)cc2)c1,0,-,0,0,-,0
CCOc1ccc(-n2c(-c3ccccc3)c(C)n3c4c(=O)n(C)c(=O)n(C)c4nc23)cc1,0,-,0,0,-,0
SMILES,BAZ2B block,PI5P4K alpha inh,G9a block,JMJD2A Tudor inh,PLK1 PBD inh,HP1b chromo inh
Cc1ccc(S(=O)(=O)NNc2c3ccccc3nc3ccc(Cl)cc23)cc1,-,0,-,-,0,-
COc1cccc(/C=C/c2nc(C#N)c(N3CCC(C(N)=O)CC3)o2)c1,0,-,0,0,-,0
COc1ccccc1N1C(=N)S/C(=C\c2ccc(-c3ccccc3C(=O)O)o2)C1=O,?,?,16µM,?,0,0
CCOc1ccccc1OCC(=O)Nc1ccc(S(=O)(=O)N(C)C)cc1,-,0,0,0,0,0
COC(=O)C1=C(C)N(Cc2ccco2)C(=O)N[C@H]1c1ccc(Br)cc1,?,-,50µM,-,-,-
C=CCOc1nc2c(c(=O)n(C)c(=O)n2C)n1C,0,-,0,0,0,0
O=C(C1CCN(c2ncnc3c2nc2n3CCCCC2)CC1)N1CCN(c2ccc(Cl)cc2)CC1,0,-,0,0,-,0
Cc1ccc(S(=O)(=O)c2nc(NCc3ccc4c(c3)OCO4)sc2Cl)cc1,0,-,31.6µM,0,0,0
Cn1ccc2cc(-c3csc(N4CCC(C(N)=O)CC4)n3)ccc21,50µM,-,0[12.7 µM],0,-,0
